Assay results as given in PubChem BioAssay (EPA / NIEHS).
Inconclusive results are not listed. The source made the active and inactive calls. Rule for the calls, unless noted: active = hit-call score of the fitted dose curve at least 0.9, where 1 is the maximum; inconclusive = response in the unintended direction; inactive = score below 0.9.

Experiments:
[1] = TOX21_p53_BLA_p2_viability: Viability Assessment in the Tox21 HCT-116 p53 Agonism Beta-lactamase Assay, Phase 2 (AID 2283591);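 note: compound exposure lasted 16 h at 37 °C; actives lower the ATP signal meaning cytotoxicity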
How it was run: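 HCT-116 p53-bla cells (4000/well) rested 5 h at 37C, then received compounds in DMSO (217-fold dilution) for 16 h at 37C, 5% CO2. After the CCF4 read, CellTiter-Glo was added; ATP luminescence was read after 30 min at room temperature.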

[2] = biological target: Cellular tumor antigen p53 (Homo sapiens) (UniProt P04637); test: TOX21_p53_BLA_p2_ratio: Tox21 HCT-116 p53 Agonism Beta-lactamase Assay, Ratio, Phase 2 (AID 2283592)
Sequence of Cellular tumor antigen p53 (Homo sapiens) (P04637 whole entry, looked up): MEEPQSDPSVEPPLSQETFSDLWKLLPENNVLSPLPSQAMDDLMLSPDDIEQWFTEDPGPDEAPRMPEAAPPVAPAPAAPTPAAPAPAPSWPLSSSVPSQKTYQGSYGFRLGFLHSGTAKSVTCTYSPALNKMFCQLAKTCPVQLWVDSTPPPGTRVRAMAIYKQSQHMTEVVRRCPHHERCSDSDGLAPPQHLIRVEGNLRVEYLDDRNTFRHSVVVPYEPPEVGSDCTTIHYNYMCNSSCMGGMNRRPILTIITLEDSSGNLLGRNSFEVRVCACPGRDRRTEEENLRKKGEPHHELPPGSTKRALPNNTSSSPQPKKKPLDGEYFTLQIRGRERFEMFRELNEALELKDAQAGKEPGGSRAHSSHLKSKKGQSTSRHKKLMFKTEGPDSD
How it was run: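 Gain-of-signal p53 agonism was scored from the beta-lactamase FRET ratio (460/530 nm, 405 nm excitation) in HCT116 cells treated 16 h at 37C, 5% CO2, with DMSO serving as negative control and baseline.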

[3] = TOX21_p53_BLA_p3_viability: Viability Assessment in the Tox21 HCT-116 p53 Agonism Beta-lactamase Assay, Phase 3 (AID 2283593);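 note: cells exposed to compound for 16 h before reading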
How it was run: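 HCT-116 cells (4000/well) rested 5 h at 37C, then got DMSO compounds by pin tool (217-fold dilution) for 16 h at 37C, 5% CO2. After the bla read, CellTiter-Glo was added and luminescence read at 30 min, room temperature.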

[4] = biological target: Cellular tumor antigen p53 (Homo sapiens) (UniProt P04637); test: TOX21_p53_BLA_p3_ratio: Tox21 HCT-116 p53 Agonism Beta-lactamase Assay, Ratio, Phase 3 (AID 2283596)
How it was run: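 HCT116 p53-bla cells (4000/well) given compound in DMSO (217-fold dilution) after 5 h, incubated 16 h at 37C. CCF4-AM substrate 2 h at room temperature; 460/530 nm emission ratio, gain fitted against DMSO.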

[5] = TOX21_p53_BLA_p4_viability: Viability Assessment in the Tox21 HCT-116 p53 Agonism Beta-lactamase Assay, Phase 4 (AID 2283597);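 note: hits lower the luminescence signal meaning cytotoxicity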
How it was run: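 Following a 16 h exposure at 37C, the treated HCT116 wells were first read for the FRET ratio. They were then lysed with CellTiter-Glo, and ATP luminescence was recorded after 30 min at room temperature.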

[6] = biological target: Cellular tumor antigen p53 (Homo sapiens) (UniProt P04637); test: TOX21_p53_BLA_p5_ratio: Tox21 HCT-116 p53 Agonism Beta-lactamase Assay, Ratio, Phase 5 (AID 2283599)
How it was run: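 HCT-116 cells carrying a p53-inducible beta-lactamase reporter were seeded at 4000 cells/well and dosed after 5 h with compound in DMSO (217-fold dilution). After 16 h at 37C, CCF4-AM substrate was added for 2 h, and the 460/530 nm emission ratio was scored as gain-of-signal versus DMSO.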

[7] = TOX21_p53_BLA_p5_viability: Viability Assessment in the Tox21 HCT-116 p53 Agonism Beta-lactamase Assay, Phase 5 (AID 2283600)
How it was run: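 After the 460/530 nm beta-lactamase measurement, the wells received an ATP-detection luciferase reagent; signal was read 30 min later at RT. Compound treatment lasted 16 h on cells pre-incubated 5 h post-seeding.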

[8] = biological target: Cellular tumor antigen p53 (Homo sapiens) (UniProt P04637); test: TOX21_p53_BLA_p4_ratio: Tox21 HCT-116 p53 Agonism Beta-lactamase Assay, Ratio, Phase 4 (AID 2283601)
How it was run: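 HCT116 cells carrying an inducible beta-lactamase reporter were plated at 4000 cells/well, rested 5 h, then exposed to compounds in DMSO (217-fold dilution) for 16 h at 37C. CCF4-AM substrate was loaded 2 h at room temperature; 460/530 nm emission ratio scored gain-of-signal versus DMSO.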

[9] = STM_H9_OrnCyssISnorm_ratio: Stemina devTOX quickPredict H9 human embryonic stem cell (hESC)-based Assay for Ornithine (ORN):Cystine (CYSS) Ratio (AID 2283714)
How it was run: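 Undifferentiated H9 hESCs were exposed to compound for 72h with media and chemical replaced every 24h. Final 24-h conditioned media were deproteinized and analysed by UPLC-HRMS. ORN and CYSS peak areas were normalized to C13 internal standards and the ratio taken versus 0.1% DMSO.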

[10] = STM_H9_NormalizedViability: Cytotoxicity Assessment at 120 hours in the Stemina devTOX quickPredict H9 human embryonic stem cell (hESC)-based Assay (AID 2283784)
How it was run: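 Chemicals are tested blinded on H9 human embryonic stem cells in the pluripotent state, with medium exchanged daily. After background correction, fluorescence from CellTiter-Fluor is scaled against 0.1% DMSO wells, and decreases are scored.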

[11] = CCTE_Harrill_HTTr_Viability_MCF7: CCTE's 6-hour Cell Viability Assessment for the High-Throughput Transcriptomics (HTTr) Platform, in MCF-7 cells cultured in DMEM + 10% fetal bovine serum, Harrill Lab (AID 2284010; active = hit-call score of the fitted dose curve at least 0.9, where 1 is the maximum; inactive = score below 0.9)
How it was run: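 Viability measured through PI dye exclusion by high-content imaging at 6 h post-dosing.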

[12] = CCTE_Harrill_HTTr_Apoptosis_MCF7: CCTE's 6-hour Apoptosis Assessment for the High-Throughput Transcriptomics (HTTr) Platform, in MCF-7 cells cultured in DMEM + 10% fetal bovine serum, Harrill Lab (AID 2284011; active = hit-call score of the fitted dose curve at least 0.9, where 1 is the maximum; inactive = score below 0.9)
How it was run: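 High-content imaging of CellEvent Caspase 3/7 Green signal follows a six-hour exposure, with eight concentrations per chemical. MCF-7 cells grown in DMEM plus 10% fetal bovine serum; activity fitted in both directions against DMSO.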

[13] = CCTE_Harrill_HTTr_CellCount_MCF7: CCTE's Cell Proliferation Assessment for the High-Throughput Transcriptomics (HTTr) Platform, Harrill Lab (AID 2284012);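 note: count of Hoechst-stained nuclei per well by high-content imaging in MCF-7 cells; cells exposed to compound for six hours; intended direction is loss of nuclei count meaning fewer cells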
How it was run: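 Nuclei counting (Hoechst, high content imaging) in MCF-7 after a 6 h treatment at eight concentrations. Activity fitted bidirectionally, DMSO as negative control.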

[14] = biological target: Thyroid hormone receptor alpha (Rattus norvegicus) + Thyroid hormone receptor beta (Rattus norvegicus) (UniProt P18113+P63059); test: TOX21_TR_LUC_GH3_Antagonist_Followup: Tox21 GH3 Thyroid Hormone Receptor Antagonism Luciferase Follow-Up Assay (AID 2283942)
How it was run: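 Rat pituitary GH3 cells with a TRα/TRβ-driven luciferase reporter, 5 h attachment, then 15 concentrations (92 uM to 5nM final) plus 1.0 nM T3 agonist, 24 h at 37C/5% CO2. ONE-Glo luminescence; signal change fitted against DMSO baseline.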

THRA (gene 7067) = THRA (gene 7067) (UniProt P10827); test: TOX21_TRA_COA_Antagonist_Followup_ratio: Tox21 Thyroid Hormone Receptor alpha Antagonism through Coactivator Recruitment Follow-Up Assay, Ratio (AID 2283953)
Sequence of THRA (gene 7067) (P10827 whole entry, looked up, the tested form may be a part): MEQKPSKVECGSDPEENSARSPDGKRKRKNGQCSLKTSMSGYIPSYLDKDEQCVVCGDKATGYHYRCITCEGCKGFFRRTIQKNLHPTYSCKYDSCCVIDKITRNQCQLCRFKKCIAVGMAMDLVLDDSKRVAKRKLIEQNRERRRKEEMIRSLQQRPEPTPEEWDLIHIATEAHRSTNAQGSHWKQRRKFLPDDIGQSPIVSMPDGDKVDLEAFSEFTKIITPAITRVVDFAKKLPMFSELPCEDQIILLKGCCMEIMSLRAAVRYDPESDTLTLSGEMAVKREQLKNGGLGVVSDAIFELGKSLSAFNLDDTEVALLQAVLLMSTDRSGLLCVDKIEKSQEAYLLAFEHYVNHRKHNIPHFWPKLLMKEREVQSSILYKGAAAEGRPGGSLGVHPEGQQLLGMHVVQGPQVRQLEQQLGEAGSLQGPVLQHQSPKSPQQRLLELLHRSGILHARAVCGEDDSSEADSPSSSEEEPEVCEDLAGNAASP
How it was run: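 This follow-up to the GH3 luciferase screen checks specificity in a cell-free format. It measures SRC-2 coactivator peptide binding to TRα LBD by TR-FRET and scores loss of ratio signal relative to DMSO.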

THRB (gene 7068) [15] = biological target: THRB (gene 7068) (UniProt P10828); test: TOX21_TRB_BLA_Antagonist_Followup_ratio: Tox21 Thyroid Hormone Receptor beta Antagonism Beta-lactamase (BLA) Follow-Up Assay, Ratio (AID 2283958)
Sequence of THRB (gene 7068) (P10828 whole entry, looked up, the tested form may be a part): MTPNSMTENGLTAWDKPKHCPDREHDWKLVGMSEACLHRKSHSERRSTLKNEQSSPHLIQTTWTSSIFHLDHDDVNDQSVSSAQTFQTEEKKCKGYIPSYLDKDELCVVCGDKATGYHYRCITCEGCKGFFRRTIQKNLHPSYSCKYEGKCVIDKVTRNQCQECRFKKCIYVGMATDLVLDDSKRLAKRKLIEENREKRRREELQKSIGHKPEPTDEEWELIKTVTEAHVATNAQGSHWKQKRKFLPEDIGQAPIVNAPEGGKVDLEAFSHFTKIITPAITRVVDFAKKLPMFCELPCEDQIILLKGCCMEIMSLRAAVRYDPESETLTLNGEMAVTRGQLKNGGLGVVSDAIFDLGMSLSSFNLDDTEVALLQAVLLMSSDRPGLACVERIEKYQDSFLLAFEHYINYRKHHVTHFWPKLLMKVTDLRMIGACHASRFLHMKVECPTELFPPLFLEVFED
How it was run: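 In this antagonist-mode follow-up, a stably integrated GAL4-TRβ LBD fusion drives a UAS-beta-lactamase reporter in HEK293T cells. Loss of ratio signal relative to DMSO after 18 h treatment indicates activity; parallel CellTiter-Glo flags cytotoxicity.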

THRB (gene 7068) [16] = biological target: THRB (gene 7068) (UniProt P10828); test: TOX21_TRB_COA_Antagonist_Followup_ratio: Tox21 Thyroid Hormone Receptor beta Antagonism through Coactivator Recruitment Follow-Up Assay, Ratio (AID 2283967)
How it was run: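 Cell-free TR-FRET coactivator recruitment with GST-tagged TRβ LBD (5.0 nM) and fluorescein-labeled SRC-2 peptide (200 nM) detected by terbium anti-GST antibody (2 nM). The 520:495 nm emission ratio was normalized to DMSO (0%) and T3 (100%).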

[17] = biological target: Retinoic acid receptor RXR-alpha (Homo sapiens) (UniProt P19793); test: TOX21_TR_RXR_BLA_Antagonist_Followup_ratio: Tox21 Thyroid Hormone Receptor beta Retinoid X Receptor alpha (RXRa) Antagonism Beta-lactamase (BLA) Follow-Up Assay, Ratio (AID 2283972)
Sequence of Retinoic acid receptor RXR-alpha (Homo sapiens) (P19793 whole entry, looked up): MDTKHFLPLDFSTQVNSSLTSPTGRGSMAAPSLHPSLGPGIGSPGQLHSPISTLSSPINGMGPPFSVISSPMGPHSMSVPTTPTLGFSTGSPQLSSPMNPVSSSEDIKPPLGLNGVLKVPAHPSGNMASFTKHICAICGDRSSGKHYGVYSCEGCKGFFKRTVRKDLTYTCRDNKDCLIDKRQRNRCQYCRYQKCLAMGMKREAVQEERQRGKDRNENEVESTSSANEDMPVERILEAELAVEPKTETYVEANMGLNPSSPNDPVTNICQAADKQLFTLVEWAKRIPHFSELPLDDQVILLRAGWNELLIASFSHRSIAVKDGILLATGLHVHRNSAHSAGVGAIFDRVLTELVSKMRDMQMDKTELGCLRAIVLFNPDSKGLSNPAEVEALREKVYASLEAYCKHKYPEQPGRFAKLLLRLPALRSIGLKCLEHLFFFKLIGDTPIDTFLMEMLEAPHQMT
How it was run: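 After 5 h attachment at 37C, HEK293T RXRa-bla cells (2,500/well, 2% charcoal-stripped FBS, no phenol red) received compounds at 11 concentrations in triplicate for 16 h. Beta-lactamase read as 460:530 nm ratio after 2 h RT substrate loading.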

[18] = TOX21_TR_RXR_BLA_Antagonist_Followup_viability: Viability Assessment in the Tox21 Thyroid Hormone Receptor beta Retinoid X Receptor alpha (RXRa) Antagonism Beta-lactamase (BLA) Follow-Up Assay (AID 2283979)
How it was run: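 RXRa-UAS-bla HEK293T cells seeded 2,500/well in phenol red-free DMEM with 2% charcoal-stripped FBS, attached 5 h, then exposed to compounds at 11 concentrations in triplicate for 16 h at 37C/5% CO2. Viability read by CellTiter-Glo ATP luminescence; bidirectional fit versus DMSO.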

Measured: AC50

O=[N+]([O-])/C=C/c1ccccc1
active: [2] 12 µM
inactive: [1] | [3] | [4]

CC[C@H](N)c1ccccc1
inactive: [1] | [2] | [3] | [4] | [5] | [6]

O=c1ccc2cc(O[C@@H]3O[C@H](CO)[C@@H](O)[C@H](O)[C@H]3O)c(O)cc2o1
active: [2] 10.3 µM | [4] 12 µM | [6] 10.3 µM | [8] 10.9 µM
inactive: [1] | [3] | [5] | [7]

Cc1ccccc1
inactive: [1] | [2] | [3] | [4] | [5] | [6] | [7] | [8]

ClC(Cl)(Cl)Br
inactive: [1] | [2] | [3] | [4] | [5] | [6] | [7] | [8]

COC(COC(N)=O)C1=C(N2CC2)C(=O)C(C)=C(N2CC2)C1=O (stereo not drawn)
active: [2] 6.58 µM | [3] 18.2 µM | [4] 0.121 µM | [6] 0.219 µM | [7] 36.3 µM | [8] 17.2 µM
inactive: [1] | [5]

O=CC=Cc1ccccc1
active: [9] 83.9 µM | [10] 93.6 µM
not listed: [14] | THRA (gene 7067) | THRB (gene 7068) [15] | THRB (gene 7068) [16] | [17] | [18]
inactive: all other assays above

O=C(O)C(Cl)Br (stereo not drawn)
inactive: [1] | [2] | [3] | [4] | [5] | [6] | [7] | [8]

CCN(CC)CCO[C@H]1CC[C@@]2(C)C(=CC[C@@H]3[C@@H]2CC[C@]2(C)C(=O)CC[C@@H]32)C1
not listed: [9] | [10] | [11] | [12] | [13]
inactive: all other assays above

BrC(Br)C(Br)(Br)Br
inactive: [1] | [2] | [3] | [4] | [5] | [6] | [7] | [8]

CCC(C)(S(=O)(=O)CC)S(=O)(=O)CC
inactive: [1] | [2] | [3] | [4] | [5] | [6] | [7] | [8]
